Reference: PubChem BioAssay (Tox21)
Records with an inconclusive call do not appear. Active and inactive are the calls of the source. The call rests on the fitted dose curve.

How the values were obtained:
[1] = molecular target: Acetylcholinesterase (Homo sapiens) (UniProt P22303); assay: Acetylcholinesterase (AChE) small molecule antagonists: colormetric cell-based qHTS assay (AID 1347395); further: nearly all actives have a fitted effect of over 30% in size
In short: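 Quantitative HTS in attached SH-SY5Y cells: 30 min compound exposure, then 90 min with acetylthiocholine and DTNB at 37 C; colour from thiocholine reports AChE activity.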

[2] = molecular target: Acetylcholinesterase (Homo sapiens) (UniProt P22303); assay: Acetylcholinesterase (AChE) small molecule antagonists: enzyme-based qHTS assay (AID 1347397); details: Potency: AChE enzyme activity inhibition; outcome: AChE enzyme activity inhibition; further: nearly all actives have a fitted effect of over 55% in size
In short: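 Compound or DMSO vehicle was pin-transferred onto recombinant human AChE (50 mU/mL as dispensed) and left 30 min at room temperature. Acetylthiocholine with DTNB then started the reaction, read colorimetrically 10 min later.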

[3] = molecular target: Acetylcholinesterase (Homo sapiens) (UniProt P22303); assay: Acetylcholinesterase (AChE) small molecule antagonists: fluorescence cell-based qHTS assay (AID 1347398); details: Potency: AChE activity; outcome: AChE activity; further: nearly all actives have a fitted effect of over 50% in size
In short: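 Using neuroblastoma SH-SY5Y cells as the enzyme source, test chemicals are preincubated 30 min at 37 C; AChE-driven acetylthiocholine cleavage is then quantified by thiocholine-dependent Thiolite Green fluorescence after 40 min at room temperature.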

[4] = molecular target: Acetylcholinesterase (Homo sapiens) (UniProt P22303); assay: Acetylcholinesterase (AChE) small molecule antagonists: enzyme-based qHTS assay with human liver microsomes (AID 1347399); details: Potency: qHTS inhibition; outcome: qHTS inhibition; further: nearly all actives have a fitted effect of over 60% in size
In short: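 Recombinant human AChE (50 mU/mL in the enzyme mix) and human liver microsomes (0.25 mg/mL final) were preincubated with compound and NADPH (0.25 mg/mL final) for 30 min at 37 C. Acetylthiocholine/DTNB was then added; thiocholine was read colorimetrically after 10 min at room temperature.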
On the % scale 0 is the no-effect control and ±100 the full control effect.

Sequence of Acetylcholinesterase (Homo sapiens) (P22303 whole entry, looked up): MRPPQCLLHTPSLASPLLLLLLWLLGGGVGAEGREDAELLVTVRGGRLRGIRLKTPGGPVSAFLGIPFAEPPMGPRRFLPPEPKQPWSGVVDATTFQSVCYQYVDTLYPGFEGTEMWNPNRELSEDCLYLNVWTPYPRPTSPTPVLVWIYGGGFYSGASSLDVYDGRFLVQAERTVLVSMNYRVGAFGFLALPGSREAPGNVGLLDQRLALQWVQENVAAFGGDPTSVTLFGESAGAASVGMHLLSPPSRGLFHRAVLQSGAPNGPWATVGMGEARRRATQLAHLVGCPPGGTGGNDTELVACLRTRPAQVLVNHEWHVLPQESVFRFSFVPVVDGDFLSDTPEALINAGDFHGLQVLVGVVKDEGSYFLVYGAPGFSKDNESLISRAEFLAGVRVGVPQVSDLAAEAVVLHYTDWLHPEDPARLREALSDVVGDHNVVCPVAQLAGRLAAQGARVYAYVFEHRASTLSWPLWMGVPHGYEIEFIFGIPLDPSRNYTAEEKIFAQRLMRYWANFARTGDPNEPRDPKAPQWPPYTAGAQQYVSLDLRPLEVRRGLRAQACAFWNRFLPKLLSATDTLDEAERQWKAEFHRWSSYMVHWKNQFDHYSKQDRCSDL

CCCC(=O)OCC(COC(=O)CCC)OC(=O)CCC
inactive: Potency [1] | Potency [2] | Potency [3] | Potency [4]

NCCNC(=O)c1ccc(Cl)cn1
inactive: Potency [1] | Potency [2] | Potency [3] | Potency [4]

CCN(O)CC
inactive: Potency [1] | Potency [2] | Potency [3] | Potency [4]

Nc1ccc(Cl)c(N)c1
inactive: Potency [1] | Potency [2] | Potency [3] | Potency [4]

C=CC(C)(O)CC/C=C(\C)CC (stereo unspecified)
inactive: Potency [1] | Potency [2] | Potency [3] | Potency [4]

CC(C)CCCCCOC(=O)CCS
inactive: Potency [1] | Potency [2] | Potency [3] | Potency [4]

Oc1c(I)cc(I)c2cccnc12
inactive: Potency [1] | Potency [2] | Potency [3] | Potency [4]

Oc1ccc(O)c2c(O)cccc12
inactive: Potency [1] | Potency [2] | Potency [3] | Potency [4]

CC(C)OP(=O)(CP(=O)(OC(C)C)OC(C)C)OC(C)C
inactive: Potency [1] | Potency [2] | Potency [3] | Potency [4]

CC(=O)c1ccccc1O
inactive: Potency [1] | Potency [2] | Potency [3] | Potency [4]

C=CCCC
inactive: Potency [1] | Potency [2] | Potency [3] | Potency [4]

CCOc1cc(NC(C)=O)ccc1C(=O)OC
inactive: Potency [1] | Potency [2] | Potency [3] | Potency [4]

COCCc1ccc(OCC2CO2)cc1 (stereo unspecified)
inactive: Potency [1] | Potency [2] | Potency [3] | Potency [4]

c1ccc2scnc2c1
inactive: Potency [1] | Potency [2] | Potency [3] | Potency [4]

CSc1nnc(C(C)(C)C)c(=O)[nH]1
inactive: Potency [1] | Potency [2] | Potency [3] | Potency [4]

Cc1cc(S(=O)(=O)O)c(N)cc1Cl
inactive: Potency [1] | Potency [2] | Potency [3] | Potency [4]

C=C(C)c1cccc(C(=C)C)c1
inactive: Potency [1] | Potency [2] | Potency [3] | Potency [4]

COCCC(=O)OC
inactive: Potency [1] | Potency [2] | Potency [3] | Potency [4]

CC(C)(C)OC(=O)c1cccc(N)c1
inactive: Potency [1] | Potency [2] | Potency [3] | Potency [4]

O=C(O)CCCCC1CCSS1 (stereo unspecified)
inactive: Potency [1] | Potency [2] | Potency [3] | Potency [4]

CCOC(=O)c1ccccc1C
inactive: Potency [1] | Potency [2] | Potency [3] | Potency [4]

CCN1C(=O)c2ccccc2C1Nc1ccc(OCCN2CCCCC2)cc1 (stereo unspecified)
inactive: Potency [1] | Potency [2] | Potency [3] | Potency [4]

OCCN(CCO)c1cccc(Cl)c1
inactive: Potency [1] | Potency [2] | Potency [3] | Potency [4]

C/C(=C\c1ccc(C(=O)O)cc1)c1ccc2c(c1)C(C)(C)CCC2(C)C
inactive: Potency [1] | Potency [2] | Potency [3] | Potency [4]

Cc1ccc(C(C)(C)O)cc1
inactive: Potency [1] | Potency [2] | Potency [3] | Potency [4]

CC/C=C\C#N
inactive: Potency [1] | Potency [2] | Potency [3] | Potency [4]

OCCN(CCO)c1ccccc1
inactive: Potency [1] | Potency [2] | Potency [3] | Potency [4]

CN(C)N=Nc1ccccc1
inactive: Potency [1] | Potency [2] | Potency [3] | Potency [4]

Oc1ccc2c(c1)CCC2
inactive: Potency [1] | Potency [2] | Potency [3] | Potency [4]

F[Si-2](F)(F)(F)(F)F
inactive: Potency [1] | Potency [2] | Potency [3] | Potency [4]

COc1cccc(N(C)C(=S)Oc2ccc3c(c2)CCCC3)n1
inactive: Potency [1] | Potency [2] | Potency [3] | Potency [4]

CN1CCCC1=O
inactive: Potency [1] | Potency [2] | Potency [3] | Potency [4]

C=Cc1cccc(C)c1
inactive: Potency [1] | Potency [2] | Potency [3] | Potency [4]

C/C=C/CO
inactive: Potency [1] | Potency [2] | Potency [3] | Potency [4]

C(=C/c1ccccc1)/c1ccccc1
inactive: Potency [1] | Potency [2] | Potency [3] | Potency [4]

O=C1C(CCS(=O)c2ccccc2)C(=O)N(c2ccccc2)N1c1ccccc1 (stereo unspecified)
inactive: Potency [1] | Potency [2] | Potency [3] | Potency [4]

CCCC(=O)OCOC(=O)C1=C(C)NC(C)=C(C(=O)OC)C1c1cccc(Cl)c1Cl (stereo unspecified)
inactive: Potency [1] | Potency [2] | Potency [3] | Potency [4]

Cc1nc2ccccc2c(=O)o1
inactive: Potency [1] | Potency [2] | Potency [3] | Potency [4]

N[C@@H](CSSC[C@H](N)C(=O)O)C(=O)O
inactive: activity, negative = inhibition [1] 3.18% [at 0.435 µM] | activity change, negative = inhibition [2] 0.405% [at 0.435 µM] | activity change, negative = inhibition [3] 2.04% [at 0.439 µM] | activity change, negative = inhibition [4] -2.13% [at 0.435 µM]

O=C(O)c1cc(Cl)cc(Cl)c1
inactive: Potency [1] | Potency [2] | Potency [3] | Potency [4]

Nc1cc(S(=O)(=O)O)ccc1S(=O)(=O)O
inactive: Potency [1] | Potency [2] | Potency [3] | Potency [4]

Cc1ccccc1OCC(O)CO (stereo unspecified)
inactive: Potency [1] | Potency [2] | Potency [3] | Potency [4]

OCC(CO)(CO)CO
inactive: Potency [1] | Potency [2] | Potency [3] | Potency [4]

CC12CCC(CC1)C(C)(C)O2
inactive: Potency [1] | Potency [2] | Potency [3] | Potency [4]

CCn1c2ccccc2c2ccccc21
inactive: Potency [1] | Potency [2] | Potency [3] | Potency [4]

CCc1c(C(=O)O)c(=O)cnn1-c1ccc(Cl)cc1
inactive: Potency [1] | Potency [2] | Potency [3] | Potency [4]

Cc1ccc(-n2nc(C(C)(C)C)cc2NC(=O)Nc2ccc(OCCN3CCOCC3)c3ccccc23)cc1
inactive: Potency [1] | Potency [2] | Potency [3] | Potency [4]

CC(C)c1ccc(C(=O)N=C(N)N)cc1S(C)(=O)=O
inactive: outcome [1] | outcome [2] | outcome [3] | outcome [4]

O=C(O)C[C@H](NC(=O)OCc1ccccc1)C(=O)O
inactive: Potency [1] | Potency [2] | Potency [3] | Potency [4]
